# Key:
# Assay in all cases: DAPPL (digital affinity profiling via proximity ligation, sequencing); 10 mM Tris-HCl pH 7.5, 50 mM NaCl, 1 mM DTT, 4% glycerol, room temperature, 30 min; GST-TFs on glutathione beads, 16-mer random dsDNA library, 0.1% formaldehyde crosslink after washing; high values mean tight binding
# Conditions in all cases: protein: recombinant; tags: N-terminal GST; dsDNA, one strand shown
# ELK4 = biological target: T1, ELK4 (Homo sapiens, UniProt P28324-2 1-405)
# T1 sequence: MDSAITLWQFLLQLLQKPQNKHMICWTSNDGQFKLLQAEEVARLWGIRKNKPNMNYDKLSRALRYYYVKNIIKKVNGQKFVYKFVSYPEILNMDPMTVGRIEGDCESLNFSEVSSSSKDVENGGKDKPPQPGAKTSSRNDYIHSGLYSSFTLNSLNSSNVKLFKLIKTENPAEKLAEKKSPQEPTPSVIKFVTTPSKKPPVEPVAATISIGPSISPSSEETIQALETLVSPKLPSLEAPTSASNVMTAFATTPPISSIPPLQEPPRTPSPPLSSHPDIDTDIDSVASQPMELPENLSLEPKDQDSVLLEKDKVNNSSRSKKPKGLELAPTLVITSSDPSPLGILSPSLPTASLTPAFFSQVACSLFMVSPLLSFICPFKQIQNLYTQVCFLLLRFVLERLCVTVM
# Summary of the method: (§1)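 GST fusions of human transcription factors were expressed in yeast and captured with glutathione beads. Once given DNA barcodes and pooled alongside a tag-only sample, they were incubated for 30 min at room temperature with 200 nmole of a random double-stranded 16-mer DNA library in Tris/NaCl/DTT/glycerol buffer, then washed, crosslinked (0.1% formaldehyde), proximity-ligated, PCR-amplified and sequenced on an Illumina NextSeq500. The binding signal of each hexamer is its read frequency for a factor divided by its frequency for the tag-only sample.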
# ELF3 = biological target: T2, ELF3 (Homo sapiens, UniProt P78545 1-371)
# T2 sequence: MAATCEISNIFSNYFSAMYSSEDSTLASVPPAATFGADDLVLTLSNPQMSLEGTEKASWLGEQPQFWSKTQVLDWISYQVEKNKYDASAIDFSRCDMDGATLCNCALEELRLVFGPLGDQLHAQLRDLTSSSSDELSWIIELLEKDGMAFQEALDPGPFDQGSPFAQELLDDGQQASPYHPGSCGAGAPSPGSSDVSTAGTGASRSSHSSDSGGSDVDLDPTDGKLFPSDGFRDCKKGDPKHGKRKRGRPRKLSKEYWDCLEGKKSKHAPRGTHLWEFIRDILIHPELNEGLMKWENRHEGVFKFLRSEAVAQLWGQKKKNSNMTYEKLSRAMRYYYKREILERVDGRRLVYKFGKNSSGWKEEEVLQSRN
# Summary of the method: as §1
# ETV1 = ETV1 (Homo sapiens, UniProt P50549 1-477)
# Summary of the method: as §1
# ERF = biological target: T3, ERF (Homo sapiens, UniProt P50548 1-548)
# T3 sequence: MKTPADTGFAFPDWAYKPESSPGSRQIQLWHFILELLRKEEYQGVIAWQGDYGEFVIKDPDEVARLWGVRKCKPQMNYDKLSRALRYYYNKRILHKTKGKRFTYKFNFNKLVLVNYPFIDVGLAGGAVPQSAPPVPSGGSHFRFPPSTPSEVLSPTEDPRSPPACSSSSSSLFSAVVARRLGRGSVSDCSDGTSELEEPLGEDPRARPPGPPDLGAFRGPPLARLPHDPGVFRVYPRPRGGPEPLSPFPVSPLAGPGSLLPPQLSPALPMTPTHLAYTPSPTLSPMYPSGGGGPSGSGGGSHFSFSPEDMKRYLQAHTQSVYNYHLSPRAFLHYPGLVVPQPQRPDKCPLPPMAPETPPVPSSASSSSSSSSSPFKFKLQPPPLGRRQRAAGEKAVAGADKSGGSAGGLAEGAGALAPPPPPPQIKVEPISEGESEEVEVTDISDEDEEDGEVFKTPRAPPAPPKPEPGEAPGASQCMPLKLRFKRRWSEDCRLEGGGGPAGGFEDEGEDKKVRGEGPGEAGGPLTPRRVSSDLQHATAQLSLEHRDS
# Summary of the method: as §1
# ETV3L = biological target: T4, ETV3L (Homo sapiens, UniProt Q6ZN32 1-361)
# T4 sequence: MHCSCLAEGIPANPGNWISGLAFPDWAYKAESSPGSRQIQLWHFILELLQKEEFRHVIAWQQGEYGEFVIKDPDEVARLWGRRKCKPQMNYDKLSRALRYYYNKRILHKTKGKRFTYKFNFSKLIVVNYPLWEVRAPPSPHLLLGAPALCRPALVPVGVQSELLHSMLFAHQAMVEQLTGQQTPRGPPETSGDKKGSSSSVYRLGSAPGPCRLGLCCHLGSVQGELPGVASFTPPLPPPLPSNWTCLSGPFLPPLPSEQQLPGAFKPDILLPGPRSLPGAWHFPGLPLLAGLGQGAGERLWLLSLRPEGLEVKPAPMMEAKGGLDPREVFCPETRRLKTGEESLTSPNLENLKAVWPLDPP
# Summary of the method: as §1
# ETS2 = biological target: T5, ETS2 (Homo sapiens, UniProt P15036 1-469)
# T5 sequence: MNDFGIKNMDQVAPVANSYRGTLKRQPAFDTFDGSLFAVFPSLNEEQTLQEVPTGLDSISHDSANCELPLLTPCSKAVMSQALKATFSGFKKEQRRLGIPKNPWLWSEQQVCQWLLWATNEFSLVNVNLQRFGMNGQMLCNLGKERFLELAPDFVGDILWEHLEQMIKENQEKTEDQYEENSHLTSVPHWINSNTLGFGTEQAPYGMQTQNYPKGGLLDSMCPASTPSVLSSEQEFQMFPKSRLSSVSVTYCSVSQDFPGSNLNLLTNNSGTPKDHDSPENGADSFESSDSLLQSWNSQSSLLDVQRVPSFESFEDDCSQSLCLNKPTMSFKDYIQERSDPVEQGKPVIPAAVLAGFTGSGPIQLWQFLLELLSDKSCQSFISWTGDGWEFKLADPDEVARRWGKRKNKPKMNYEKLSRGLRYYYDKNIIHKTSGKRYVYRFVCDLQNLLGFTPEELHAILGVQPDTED
# Summary of the method: as §1
# SPDEF = biological target: T6, SPDEF (Homo sapiens, UniProt O95238 1-335)
# T6 sequence: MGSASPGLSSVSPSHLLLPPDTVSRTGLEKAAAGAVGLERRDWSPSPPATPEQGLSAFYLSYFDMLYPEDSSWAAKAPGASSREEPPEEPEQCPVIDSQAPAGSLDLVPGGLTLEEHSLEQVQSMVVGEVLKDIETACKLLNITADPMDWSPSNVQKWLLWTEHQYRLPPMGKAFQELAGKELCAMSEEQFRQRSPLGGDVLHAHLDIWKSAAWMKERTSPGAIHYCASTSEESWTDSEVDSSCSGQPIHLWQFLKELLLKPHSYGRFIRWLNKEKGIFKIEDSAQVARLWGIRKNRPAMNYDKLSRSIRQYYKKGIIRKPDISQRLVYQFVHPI
# Summary of the method: as §1
# ETV7 = biological target: T7, ETV7 (Homo sapiens, UniProt Q9Y603 1-341)
# T7 sequence: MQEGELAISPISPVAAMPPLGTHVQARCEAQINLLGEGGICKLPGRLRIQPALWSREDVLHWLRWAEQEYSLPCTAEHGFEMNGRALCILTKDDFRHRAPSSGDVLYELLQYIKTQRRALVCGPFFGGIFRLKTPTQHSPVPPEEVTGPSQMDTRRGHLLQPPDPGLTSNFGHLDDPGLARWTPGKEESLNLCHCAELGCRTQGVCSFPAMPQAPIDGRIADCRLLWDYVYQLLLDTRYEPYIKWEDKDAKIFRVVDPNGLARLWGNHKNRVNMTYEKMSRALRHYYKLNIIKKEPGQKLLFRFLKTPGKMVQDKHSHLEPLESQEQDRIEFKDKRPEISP
# Summary of the method: as §1
# ETV3 = biological target: T8, ETV3 (Homo sapiens, UniProt P41162-2 1-143)
# T8 sequence: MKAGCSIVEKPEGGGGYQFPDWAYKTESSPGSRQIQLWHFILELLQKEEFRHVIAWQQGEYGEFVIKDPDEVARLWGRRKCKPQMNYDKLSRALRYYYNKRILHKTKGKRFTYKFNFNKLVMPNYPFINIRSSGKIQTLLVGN
# Summary of the method: as §1
# ETV6 = ETV6 (Homo sapiens, UniProt P41212 1-452)
# Summary of the method: as §1
# Chain of ETV6 (P41212 whole entry): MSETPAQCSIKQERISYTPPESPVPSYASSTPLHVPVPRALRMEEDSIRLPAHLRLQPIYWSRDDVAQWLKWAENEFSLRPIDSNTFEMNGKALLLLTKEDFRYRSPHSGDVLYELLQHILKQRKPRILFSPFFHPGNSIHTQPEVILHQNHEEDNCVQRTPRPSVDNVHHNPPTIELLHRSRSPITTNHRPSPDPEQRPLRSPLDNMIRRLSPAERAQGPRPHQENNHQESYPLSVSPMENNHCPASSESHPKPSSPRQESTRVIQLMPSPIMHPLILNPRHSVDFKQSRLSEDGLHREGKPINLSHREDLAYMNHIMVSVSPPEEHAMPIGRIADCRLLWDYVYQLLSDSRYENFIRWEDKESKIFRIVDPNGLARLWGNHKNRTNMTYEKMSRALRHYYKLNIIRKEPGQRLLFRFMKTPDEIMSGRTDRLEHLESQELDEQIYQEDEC
# Chain of ETV1 (P50549 whole entry): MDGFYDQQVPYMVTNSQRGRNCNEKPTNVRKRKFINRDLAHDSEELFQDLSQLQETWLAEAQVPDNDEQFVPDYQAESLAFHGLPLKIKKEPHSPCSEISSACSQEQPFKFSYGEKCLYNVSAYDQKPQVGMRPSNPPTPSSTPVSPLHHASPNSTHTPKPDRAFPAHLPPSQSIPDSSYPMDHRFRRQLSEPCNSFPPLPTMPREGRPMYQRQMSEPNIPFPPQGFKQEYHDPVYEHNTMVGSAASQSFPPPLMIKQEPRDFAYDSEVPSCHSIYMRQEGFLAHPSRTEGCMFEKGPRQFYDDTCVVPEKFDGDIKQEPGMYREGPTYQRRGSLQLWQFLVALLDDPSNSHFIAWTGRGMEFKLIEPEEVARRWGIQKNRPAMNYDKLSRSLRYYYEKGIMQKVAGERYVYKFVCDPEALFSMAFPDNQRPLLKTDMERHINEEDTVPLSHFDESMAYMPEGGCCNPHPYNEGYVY
sequence,measurement,setting,value
CCCAAA,binding signal,ELK4,"1.06 fold enrichment (6-mer frequency, TF over GST control)"
same,binding signal,ELF3,"1.2 fold enrichment (6-mer frequency, TF over GST control)"
same,binding signal,ETV1,"1.08 fold enrichment (6-mer frequency, TF over GST control)"
same,binding signal,ERF,"1.11 fold enrichment (6-mer frequency, TF over GST control)"
same,binding signal,ETV3L,"1.12 fold enrichment (6-mer frequency, TF over GST control)"
same,binding signal,ETS2,"1.02 fold enrichment (6-mer frequency, TF over GST control)"
same,binding signal,SPDEF,"1.06 fold enrichment (6-mer frequency, TF over GST control)"
same,binding signal,ETV7,"1.09 fold enrichment (6-mer frequency, TF over GST control)"
same,binding signal,ETV3,"1.02 fold enrichment (6-mer frequency, TF over GST control)"
same,binding signal,ETV6,"1.1 fold enrichment (6-mer frequency, TF over GST control)"
